High-throughput results from PubChem.
The list is not random: actives were taken first. Their share in the collection is about 3.1%.
PI4K2A inh – inhibitors of human PI4K2A; purified PI4K2A, ADP-Glo luminescence, 1 h; stronger effect = lower value; activity change, negative = inhibition, % at 76.9 µM; hit rate 0.13% among 420,000; in the data active = activity change below about -50%; inconclusive = mostly about -30% to -49%;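 also: -100% = wells without enzyme as full effect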
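Compounds are screened against recombinant PI4K2A using PI as substrate and ATP, the latter dispensed at 300 microM. Reactions run one hour at ambient temperature before ADP-Glo detection; full inhibition defined by wells lacking enzyme.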
GLS inhibitor – inhibitors of human glutaminase (GLS). O94925. GLS enzymatic activity, qHTS titration. Potency, µM (highest dose often 45.5 µM), without a hit: at the highest dose activity change, negative = inhibition, actives largely listed as inhibitors. hit rate 0.21% among 410,000. AID 624170; also: potency is read from the fitted curve at half-maximal effect
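hKGA; 45 mM KH2PO4 pH 8.2 + 0.02% Tween-20; cpd via pin tool; 1 mM Gln soln; GluOx/HRP/Amplex Red; RT 30 min; fluor. t0 & final.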
VDR inh – inhibitors of human vitamin D receptor. AID 504847. VDR-SRC2-3 peptide fluorescence polarization, 2 h. P11473. Potency, µM, for inactives: max response, negative = inhibition, usual class: inhibitors. hit rate 0.93% among 400,000; also: potency is read from the fitted curve at half-maximal effect
Target sequence (P11473 whole entry, looked up): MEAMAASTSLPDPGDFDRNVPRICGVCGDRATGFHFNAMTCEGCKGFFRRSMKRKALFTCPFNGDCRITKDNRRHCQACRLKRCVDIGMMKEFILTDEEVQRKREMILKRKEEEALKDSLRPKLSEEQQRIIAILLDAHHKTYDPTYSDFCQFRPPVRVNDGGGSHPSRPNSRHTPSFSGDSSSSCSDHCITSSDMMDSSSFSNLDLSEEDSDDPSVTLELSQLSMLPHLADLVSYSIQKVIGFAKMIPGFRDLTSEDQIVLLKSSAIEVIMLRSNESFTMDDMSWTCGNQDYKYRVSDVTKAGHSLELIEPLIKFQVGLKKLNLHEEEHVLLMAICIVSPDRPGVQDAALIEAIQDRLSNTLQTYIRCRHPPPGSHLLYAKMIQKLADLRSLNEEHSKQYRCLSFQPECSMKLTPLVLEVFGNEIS
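Compounds are added to VDR with labelled SRC2-3 coactivator peptide and held 2 h at room temperature. Inhibition of the VDR–peptide interaction is then read as a change in fluorescence polarization.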
KAT2A inh – inhibitors of human GCN5L2 histone acetyltransferase; Q92830; GCN5L2 HAT assay, ThioGlo1 CoA-SH fluorescence; Potency, µM (series often up to 58.9 µM), for the others: at the top dose activity change, negative = inhibition, most hits filed as inhibitors; hit rate 0.21% among 390,000; AID 504327; also: potency is read from the fitted curve at half-maximal effect
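Preincubate 20nM GCN5L2 with compound 15 min, RT → add 50uM ThioGlo1 + 75uM H3(1-25) + 70uM acetyl-CoA → read fluorescence 0 and 20 min. Primary qHTS; fluorescent artifacts likely.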
PLK1 PBD inh – PLK1 (human) polo-box domain binding inhibition; Plk1 PBD binding of FITC phosphopeptide, fluorescence polarization; Potency, µM, inactives show max response, negative = inhibition, usual class: inhibitors; hit rate 2.8% among 360,000; also: potency is read from the fitted curve at half-maximal effect; series mostly up to about 57 µM; nearly all actives have a fitted effect of over 65% in size
The depositor's hits bear a star; u = inconclusive; x = no result shown; ! = not confirmed by another sample. Unless noted, calls follow the shape of the dose curve; as a rule, active = well fitted curve in the direction sought with a large enough effect; inconclusive = small, poorly fitted or top-dose-only effect, or another doubt; inactive = no such curve, though single readings can be large; an effect the other way counts as inactive or inconclusive. Unless noted, % is scaled to controls: 0 for no effect and ±100 for the full control effect.

SMILES	PI4K2A inh	GLS inhibitor	VDR inh	KAT2A inh	PLK1 PBD inh
CN(O)/C=C/C(=O)c1ccc(Br)cc1	2	-5%	-4%	-6%	27µM*
CCOc1ccccc1C(=O)N(Cc1ccc(C)o1)C1CCS(=O)(=O)C1 (stereo unspecified)	-5	25%	u	-1%	19µM*
C=CCOC(=O)NC(c1ccc(F)c(F)c1)C(C(=O)CCl)C(=O)OC (stereo unspecified)	x	x	45µM*	x	x
CCc1nc2ccc(C(=O)NCCc3ccco3)cc2nc1CC	-4	-12%	-4%	-1%	-19%
CCC(CC)C(=O)c1c[nH]c(C(=O)NCCc2ccccn2)c1	-5	10%	8%	-11%	27µM*
COc1ccc2ccccc2c1C1CC(=O)N2CN(C3CCCCC3)CSC2=C1C#N (stereo unspecified)	-5	-17%	89µM*	-27%	13µM*
COc1ccc(C(=O)NNC(=O)CSc2nc(C(C)C)nc3ccccc23)cc1	-2	1%	6%	-1%	-3%
N#CCCSCc1ccc2oc(C(=O)O)cc2c1	-3	-15%	-7%	-7%	-10%
CCCCC/C=C\C/C=C\C/C=C\CCCCC(=O)O	-18	u	40µM*!	14µM*!	u
Cc1cccc(N2CCN(S(=O)(=O)c3ccc4c(c3)NC(=O)CS4)CC2)c1C	-1	2%	-14%	-26%	27µM*
C[C@H]1[C@@H](NC(=O)Cc2ccsc2)CC[C@@]23CCCN2C(=O)CCC[C@@H]13	4	x	x	x	x
O=S1(=O)N=C(Oc2cccc3ccccc23)c2ccccc21	0	28%	-3%	-6%	-17%
O=c1[nH]c(/C=C/c2cccnc2)c([N+](=O)[O-])c(=O)[nH]1	u	9%	-15%	-15%	-5%
COc1oc(=O)c2cc(N)ccc2c1Cl	x	x	u	-11%	x
O=C(O)c1ccc(-c2ccc(/C=c3/sc4nc5ccccc5n4c3=O)o2)cc1Cl	-3	10µM*	u	-17%	-26%
COc1ccccc1CNC(=S)Nc1ccc(S(N)(=O)=O)cc1	5	0%	4%	-12%	21µM*
Cc1cc(C(=O)C(C)Cl)c(C)n1Cc1ccco1 (stereo unspecified)	-10	29%	-10%	-5%	21µM*
O=C(O)CCc1ccc(-c2ccccc2)n1-c1cccc(Br)c1	2	26%	u	-7%	x
Cc1ccc(Cn2c(N/N=C/c3ccncc3)nc3c2c(=O)n(C)c(=O)n3C)cc1	3	u	9%	-5%	5%
CC1(OC(=O)CCc2ccccc2)C(=O)C=C2C=C3CCCN3C=C2C1=O (stereo unspecified)	-18	-20%	-8%	-17%	-26%
C#CCNC(=O)C[C@@H]1C[C@]2(C(=O)OCC)CCC3=C2N(CCC3)C1=O	7	x	x	x	x
CCC1CN(C(=O)N2CCC(C(=O)NCCc3ccc(Cl)cc3)CC2)c2ccccc2O1 (stereo unspecified)	3	3%	9%	-8%	x
Oc1ccc(NCc2ccccc2OCc2ccc(Cl)cc2)cc1	-53*	7%	u	-29%	x
COc1cc(C2CC(=O)N(Cc3ccc(F)cc3)c3ccccc3S2)cc(OC)c1OC (stereo unspecified)	8	2%	-21%	-9%	x
COc1cccc(NC(=O)Nc2c(-c3ccc(C(F)(F)F)cc3)nc3ncccn23)c1	3	x	x	x	x
SMILES	PI4K2A inh	GLS inhibitor	VDR inh	KAT2A inh	PLK1 PBD inh
CNc1nc(NC#N)nc(SC)n1	4	44%	u	21%	30µM*
CC1(C)Cc2cccc(OCC(=O)NCCOc3ccccc3)c2O1	-1	u	u	-4%	21µM*
FC(F)Oc1ccc(NC(=S)Nn2cnnc2)cc1	-3	-6%	u	-16%	6.7µM*
COc1cccc(C(=O)Nc2ccc3c(c2)C(=O)c2ccccc2C3=O)c1	-21	2%	-15%	0%	27µM*
O=C(c1ccccc1)N1CCn2c1nc1ccccc12	0	-9%	u	-1%	27µM*
CN(C)C(=O)c1sccc1Oc1ccc(F)cc1[N+](=O)[O-]	6	19%	-11%	-4%	24µM*
O=C1C(Cl)=C(Nc2ccccc2)C(=O)c2ccccc21	-4	0%	3%	-8%	-15%
COc1ccc2oc(=O)c(C(=O)N3CCN(C(=O)c4ccccc4)CC3)cc2c1	-4	-2%	4%	-12%	-4%
CCC/C(=N/NC(=O)c1nnn(-c2nonc2N)c1CN1CCCCC1)c1ccccc1	2	20%	-25%	x	27µM*
Cc1cc(O)c(C)c2sc(N)nc12	x	x	6%	39%	x
COc1cccc(C2=NOC(C(=O)NCc3ccccn3)C2)c1 (stereo unspecified)	3	4%	7%	-6%	0%
COc1ccccc1NC(=S)NCCc1c[nH]c2ccccc12	15	u	-17%	4%	3.4µM*
Cc1cccc(N2C(=O)/C(=C\c3ccc(C(=O)O)cc3)c3ccccc3C2=O)c1	-9	-24%	u	-6%	6.7µM*
CNC(=O)[C@H](Cc1c[nH]c2ccccc12)NC(=O)[C@@H](CC(=O)NO)CC(C)C	x	23%	u	-4%	x
COC(=O)c1ccc(/C=C/C(=O)c2cccc(OC)c2)cc1	9	0%	22µM*	-4%	-18%
FC(F)(F)c1ccccc1NC(=S)Nn1cnnc1	-25	-18%	u	-8%	9.5µM*
COc1ccc(NC(=O)CN(C)C(=O)/C=C/c2ccc(OCc3ccccc3)cc2)cc1	2	2%	-16%	-1%	30µM*
COC(=O)c1c(NC(=O)CN2C(=O)c3ccccc3C2=O)sc(Cc2ccc3c(c2)OCO3)c1C	-14	-10%	-2%	-2%	-8%
COc1ccc2ccccc2c1C1CC(=O)N2CN(Cc3ccco3)CSC2=C1C#N (stereo unspecified)	-4	-1%	u	u	19µM*
O=C(NC(=S)N(Cc1ccccc1)Cc1ccccc1)C1CCCCC1	-2	10%	4%	1%	-1%
